# Laboratory results taken from the supplement of paper PMC6555819.
# How the values were obtained:
# Experiment in all cases: PBM binding z-score (relative to random genomic background probes); higher = stronger binding; sequences stand for … in GC…GCGATTGACAGCGTAGAATGAAGG
# [1] = tested on: RARb homodimer (NR concentration 270 nM)
# Method in brief: (§1)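 Custom Agilent 4×180K protein-binding microarrays carried double-stranded probes. Their 34-nt variable regions held direct-repeat seeds, single-nucleotide variants, half-site ablations and random human genomic background sequences. Arrays were incubated 1 h with ligand-free nuclear receptor dimers in PBS pH 7.4, 2% milk, 0.02% Triton X-100, 1 mM DTT, 0.2 mg/mL BSA and 0.4 mg/ml salmon testes DNA. Antibodies against each partner (one per run) detected binding, and scanned fluorescence was regression-normalized. Binding z-scores use random background probes as reference.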
# [2] = tested on: RARg:RXRa (NR concentration 270 nM, RXRa partner concentration 90 nM)
# Method in brief: as §1
# [3] = tested on: RARg homodimer (NR concentration 270 nM)
# Method in brief: as §1
# [4] = tested on: RXRa DBDmut IVT, anti-RXR (DBD mutation: RXRa K156A/R161A, NR concentration 90 nM)
# Method in brief: as §1
# [5] = tested on: RXRa homodimer (NR concentration 180 nM)
# Method in brief: as §1
# [6] = tested on: THRa:RXRa (NR concentration 90 nM, RXRa partner concentration 90 nM)
# Method in brief: as §1
# [7] = tested on: THRa homodimer (NR concentration 90 nM)
# Method in brief: as §1
# [8] = tested on: VDR homodimer (NR concentration 270 nM)
# Method in brief: as §1
Sequence,PBM binding z-score [1],PBM binding z-score [2],PBM binding z-score [3],PBM binding z-score [4],PBM binding z-score [5],PBM binding z-score [6],PBM binding z-score [7],PBM binding z-score [8]
CAAACTAGGTCGCAGAGGTCAAAGTCCGTGCGTA,4.96,6.18,5.62,2.9,6.96,4.19,1.67,5.86
AGAATGAGGTTACCAAAGATCAGGGATACGCTTG,1.07,2.08,1.72,1.22,2.54,2.8,1.06,0.23
TCTCGGAGGACATGAAAGGTCAGAGCTCGACATC,4.53,4.22,4.21,1.18,3.67,3.34,0.586,0.768
AGTCAAAGTTCAGAACGAGGTAACGTAAAGCACG,2.66,4.62,4.15,3.09,2.76,3.63,0.7,1.94
ATATGTAGGTTATCGTGTCATTCAGTTTGCGCAT,1.17,0.973,0.988,1.09,1.06,0.907,0.568,1.53
ATATGTAGGTTCTCGGGTCATTCAGTTTGCGCAT,2.61,2.47,1.7,2.28,2.88,3.46,3.29,4.65
TCGAGTAGGTTAGTCGGAGCATTCAGCCAACATA,-0.533,-0.461,-0.343,-0.252,-0.401,-0.658,-0.781,-0.514
TCTTGTAGATTAGCAGGTTAAGAAAGCTGGCCAA,0.292,-0.0657,-0.174,0.682,0.386,0.458,-0.511,-0.173
CAAACTAGGTCACGGGAAGGTCAAAGTCCGCATG,5.63,8.25,7.46,2.31,6.72,4.73,3.09,3.1
ATCTATAGGTAAAGTTCAGTGAAAGATCGATAGA,2.35,2.02,2.38,1.21,1.51,0.707,-0.456,1.95
CGAACTAGGTCAGAACAGGACAGTGAAGGATGAT,1.92,2.45,3.34,0.418,1.23,3.41,0.173,-0.0967
CAACCAAGGTGAACAAGGTCGTTGATTACTATTC,2.25,1.9,1.64,1.49,2.07,3.44,2.06,2.59
AGTCAACGTTCACTAGGTAACGTAAGATTCAGCT,0.0524,0.418,0.444,0.205,0.197,0.401,0.11,-0.293
ACTAGCAAGCCAAGTTTGGGTCACTCAAACAAAG,1.51,0.717,0.562,-0.45,0.557,2.09,0.807,-0.115
CCTACTCGGCCATTCAGAGGTCATTGATCATATG,4.19,4.17,3.64,2,3.59,3.32,1.99,4.02
ATATGTGGGTTAAGGGTCATTCAGGTTGGTTCGC,3.84,4.83,3.59,2.43,6.27,3.62,2.41,4.82
TAGCCTAGGTCATTCAGGGACCAGTATAGAAAGC,2.63,3.94,4.11,1.43,2.72,4.26,0.615,1.19
ATCTCTAGGTAAAGTTCAGGGAAAGATCGATAGA,2.7,2.5,2.77,1.38,1.98,1.61,0.441,2.18
TAGCCTAGGTCAGATCGGGCCAGTATCCGCTATA,2.26,2.39,3.37,-0.366,1.35,4,0.15,-0.329
TATACAGGCTCAAAGGCCAGAGTACGAATGTCGA,0.737,0.637,0.897,-0.662,0.521,-0.176,-0.638,0.383
TGAACGAGGTTAAAGATCAGGGAACGTGGCGTCG,0.576,2.39,1.35,0.835,3.89,2.04,-0.132,0.34
TCTATCAGTTGAAGGGCAACCGACGAGTCCGTTT,1.44,0.695,0.748,1.11,0.849,0.16,0.0373,1.44
CCAGACAGGAGAAAGGTAACTCAGTCTGGTACGC,0.0408,0.115,-0.016,-0.0562,0.502,-0.00788,-0.183,-0.102
CCTACTGGGCCACGAAAGGTCATCGATTCAGTGA,4.88,5.15,4.75,0.398,5.62,4,1.08,1.56
CGTCCGAGGTCAGAGAGGTCAGTGAATGCCGAGT,5.44,6.94,7.68,3.68,6.87,4.59,3,6.58
CCTACTGGGGCAAGGTTACCATAACGCACAGCCA,1.26,1.22,1.37,-0.688,1.02,1.14,0.409,0.0551
TCTGGTTGGTCAAAGGTCACACACTCGAAATGCG,4.94,7.36,6.25,1.79,8.3,4.07,2.65,3.34
CCTAGCAGGCGAATCTGGGTCACTCAAGGCTTGA,1.53,0.494,0.428,0.0113,0.669,2.71,0.222,-0.316
